{
  "source": "the supplement of paper PMC8728848",
  "assay_in_all_cases": "glycan array binding signal (z-score within array); higher = stronger binding",
  "details_in_all_cases": "glycan notation: IUPAC condensed, linker removed",
  "key": {"[1]": {"biological_target": "Gal(b1-4)GlcNAc(b1-3)[Fuc(a1-3)GlcNAc(b1-6)]Gal(b1-4)Glc", "in_short": "(§1)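 Arrays were curated from the Consortium for Functional Glycomics database, 3228 in total, and kept only where the protein sequence was available. Binding is expressed as a within-array Z-score. This score was averaged across arrays of the same protein sequence at different concentrations or buffers and across linkers, and negative values can be read as non-binding.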"}, "[2]": {"biological_target": "Gal(b1-4)GlcNAc(b1-6)[Gal(b1-4)GlcNAc(b1-3)]GalNAc", "in_short": "as §1"}, "[3]": {"biological_target": "Gal3S(b1-4)Glc", "in_short": "as §1"}, "[4]": {"biological_target": "Gal3S(b1-4)[Fuc(a1-3)]Glc6S", "in_short": "as §1"}, "[5]": {"biological_target": "Gal6S(b1-4)GlcNAc", "in_short": "as §1"}, "[6]": {"biological_target": "GalNAc(a1-3)GalNAc", "in_short": "as §1"}, "[7]": {"biological_target": "GalNAc(b1-4)GlcNAc6S", "in_short": "as §1"}, "[8]": {"biological_target": "Glc(a1-6)Glc(a1-6)Glc(a1-6)Glc", "in_short": "as §1"}, "[9]": {"biological_target": "GlcA3S(b1-3)Gal(b1-4)GlcNAc(b1-2)Man", "in_short": "as §1"}, "[10]": {"biological_target": "GlcNAc(a1-4)Gal(b1-4)GlcNAc(b1-3)Gal(b1-4)Glc", "in_short": "as §1"}, "[11]": {"biological_target": "GlcNAc(b1-2)[GlcNAc(b1-6)]Man(a1-6)[GlcNAc(b1-2)Man(a1-3)]Man(b1-4)GlcNAc(b1-4)GlcNAc", "in_short": "as §1"}, "[12]": {"biological_target": "GlcNAc(b1-3)Gal(b1-4)GlcNAc(b1-3)Gal(b1-4)GlcNAc(b1-2)[GlcNAc(b1-3)Gal(b1-4)GlcNAc(b1-3)Gal(b1-4)GlcNAc(b1-6)]Man(a1-6)[GlcNAc(b1-3)Gal(b1-4)GlcNAc(b1-3)Gal(b1-4)GlcNAc(b1-2)Man(a1-3)]Man(b1-4)GlcNAc(b1-4)[Fuc(a1-6)]GlcNAc", "in_short": "as §1"}, "[13]": {"biological_target": "GlcNAc(b1-3)Gal(b1-4)GlcNAc(b1-3)Gal(b1-4)GlcNAc(b1-3)Gal(b1-4)GlcNAc(b1-2)Man(a1-3)[GlcNAc(b1-3)Gal(b1-4)GlcNAc(b1-3)Gal(b1-4)GlcNAc(b1-3)Gal(b1-4)GlcNAc(b1-2)Man(a1-6)]Man(b1-4)GlcNAc(b1-4)[Fuc(a1-6)]GlcNAc", "in_short": "as §1"}, "[14]": {"biological_target": "GlcNAc6S(b1-3)Gal(b1-4)GlcNAc", "in_short": "as §1"}, "[15]": {"biological_target": "Neu5Ac(a2-3)Gal(b1-3)GlcNAc(b1-3)Gal(b1-3)GlcNAc", "in_short": "as §1"}, "[16]": {"biological_target": "Neu5Ac(a2-3)Gal(b1-3)GlcNAc(b1-3)Gal(b1-4)GlcNAc", "in_short": "as §1"}, "[17]": {"biological_target": "Neu5Ac(a2-3)Gal(b1-3)GlcNAc6S", "in_short": "as §1"}, "[18]": {"biological_target": "Neu5Ac(a2-3)Gal(b1-3)[Fuc(a1-4)]GlcNAc(b1-3)Gal(b1-4)[Fuc(a1-3)]GlcNAc", "in_short": "as §1"}, "[19]": {"biological_target": "Neu5Ac(a2-3)[GalNAc(b1-4)]Gal(b1-4)Glc", "in_short": "as §1"}, "[20]": {"biological_target": "Neu5Ac(a2-6)Gal(b1-4)GlcNAc(b1-2)Man(a1-6)Man(b1-4)GlcNAc(b1-4)GlcNAc", "in_short": "as §1"}, "[21]": {"biological_target": "Neu5Ac(a2-6)Gal(b1-4)GlcNAc(b1-2)Man(a1-6)[Gal(b1-4)GlcNAc(b1-2)Man(a1-3)]Man(b1-4)GlcNAc(b1-4)GlcNAc", "in_short": "as §1"}, "[22]": {"biological_target": "Neu5Ac(a2-6)Gal(b1-4)GlcNAc(b1-2)[Neu5Ac(a2-6)Gal(b1-4)GlcNAc(b1-4)]Man(a1-3)[GlcNAc(b1-4)][Neu5Ac(a2-6)Gal(b1-4)GlcNAc(b1-2)[Neu5Ac(a2-6)Gal(b1-4)GlcNAc(b1-6)]Man(a1-6)]Man(b1-4)GlcNAc(b1-4)GlcNAc", "in_short": "as §1"}, "[23]": {"biological_target": "Neu5Ac(a2-6)GalNAc(b1-4)GlcNAc", "in_short": "as §1"}, "[24]": {"biological_target": "Neu5Ac(a2-8)Neu5Ac(a2-3)[GalNAc(b1-4)]Gal(b1-4)Glc", "in_short": "as §1"}, "[25]": {"biological_target": "Neu5Ac(a2-8)Neu5Ac(a2-8)Neu5Ac(a2-3)Gal(b1-4)Glc", "in_short": "as §1"}, "[26]": {"biological_target": "Neu5Gc(a2-3)Gal(b1-4)GlcNAc(b1-3)Gal(b1-4)GlcNAc(b1-2)Man(a1-3)[Neu5Gc(a2-3)Gal(b1-4)GlcNAc(b1-3)Gal(b1-4)GlcNAc(b1-2)Man(a1-6)]Man(b1-4)GlcNAc(b1-4)GlcNAc", "in_short": "as §1"}},
  "note": "Many of the other results were omitted from the sample, so the strongest signals are more common in it than they were.",
  "data": [
    {"binder": "GS7807F-bth-514-18-514 (Bacteroides thetaiotaomicron) (protein) AGSCTGNFEEYNTNQFQIHEADPSTLMKSMIETIVNIQQNDSQMMDQMVGQLGGYLTCANVWSGTNFGTFNQSDAWNAGPWNTNFEKIYGNFFQIQEATNESGHYYAFARMIRAITMLRVADCYGPMPYSQVKKGNFYVAYDTEEQVYKNIMEDFASAANVLYNYYKDTNGNAPLASNDPVFSGNYANWARLANSMRLRVAIRISTAYPEMAKENAEAAASHEAGLIEANNDNAMMDCGSQTNPYQLAAVSWGDLRVNANIVDYMNGYGDPRMSKYFNHSTFTGHTQEYVGMRSGEDGFAKSDVAGYSIPAITGTSKLLVFCAAETAFLRAEGKLKNWSVGNKSAKEYYEEGIKLSMEQYGTTMPDNYLTNTEKPTVSHNNDPRGHAYTISNTVAVAWNDNNEEENLQRIITQKWIANYPLGLEAWAEYRRTGYPELYPCIDNLSPSGVDSKRGMRRLRFPYTEVQNNHSNYQQGVSYLKNGGPDNEATDLSWGKTN", "values": [
      {"measurement": "glycan array binding signal (z-score)", "setting": "[1]", "value": 1.53},
      {"measurement": "glycan array binding signal (z-score)", "setting": "[2]", "value": 0.25},
      {"measurement": "glycan array binding signal (z-score)", "setting": "[3]", "value": 0.164},
      {"measurement": "glycan array binding signal (z-score)", "setting": "[4]", "value": 3.48},
      {"measurement": "glycan array binding signal (z-score)", "setting": "[5]", "value": 0.547},
      {"measurement": "glycan array binding signal (z-score)", "setting": "[6]", "value": 0.13},
      {"measurement": "glycan array binding signal (z-score)", "setting": "[7]", "value": 0.521},
      {"measurement": "glycan array binding signal (z-score)", "setting": "[8]", "value": -0.652},
      {"measurement": "glycan array binding signal (z-score)", "setting": "[9]", "value": -0.771},
      {"measurement": "glycan array binding signal (z-score)", "setting": "[10]", "value": -0.587},
      {"measurement": "glycan array binding signal (z-score)", "setting": "[11]", "value": -0.73},
      {"measurement": "glycan array binding signal (z-score)", "setting": "[12]", "value": 0.581},
      {"measurement": "glycan array binding signal (z-score)", "setting": "[13]", "value": 3.26},
      {"measurement": "glycan array binding signal (z-score)", "setting": "[14]", "value": 1.06},
      {"measurement": "glycan array binding signal (z-score)", "setting": "[15]", "value": -0.891},
      {"measurement": "glycan array binding signal (z-score)", "setting": "[16]", "value": -0.842},
      {"measurement": "glycan array binding signal (z-score)", "setting": "[17]", "value": -0.491},
      {"measurement": "glycan array binding signal (z-score)", "setting": "[18]", "value": 0.124},
      {"measurement": "glycan array binding signal (z-score)", "setting": "[19]", "value": -0.409},
      {"measurement": "glycan array binding signal (z-score)", "setting": "[20]", "value": 3.88},
      {"measurement": "glycan array binding signal (z-score)", "setting": "[21]", "value": 3.49},
      {"measurement": "glycan array binding signal (z-score)", "setting": "[22]", "value": 0.039},
      {"measurement": "glycan array binding signal (z-score)", "setting": "[23]", "value": -0.875},
      {"measurement": "glycan array binding signal (z-score)", "setting": "[24]", "value": 3.32},
      {"measurement": "glycan array binding signal (z-score)", "setting": "[25]", "value": -0.82},
      {"measurement": "glycan array binding signal (z-score)", "setting": "[26]", "value": -0.775}
    ]}
  ]
}
